As usually defined, the inhibition is the change of the read-out against control, counted positive when it falls.

In PubChem BioAssay AID602449 (Sanford-Burnham Center for Chemical Genomics, 2012) one finds inhibition data, which are given here for 92 compounds.

SMILES strings stand for the structures. Hit rate of the full screen: of about 360,000 compounds, about 5,000 (1.4%) were called active. The list comes from a sample in which actives are over-represented; it also holds similar structures and randomly drawn compounds. Values without a mark were called inactive.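 Rule for the calls: active = inhibition of 50% or more, scaled per plate between neutral and stimulator controls; inactive = the rest.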

A short description of the test: mitochondrial permeability transition pore inhibitors, primary screen, biochemical, isolated mouse mitochondria, absorbance (AID 602449).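 Note: 0% = DMSO wells given calcium and 100% = 1 mM EGTA wells.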 As to conditions: Ca2+ swelling absorbance, 30 min, at 10 µM, stronger effect = higher value.
As for `O=S(=O)(CCc1nc2ccccc2o1)c1ccc(Cl)cc1`, the inhibition is -1.2%.

As for `CC(=O)Nc1ccc(C(=O)CSc2nc3ccc(C)cc3[nH]2)cc1`, the inhibition is -1.5%.

On to `COc1cc(C)ccc1OCC(=O)OCC(=O)c1ccc[nH]1`, for which the inhibition is 0.5%.

With `O=C(NCCNc1ccc([N+](=O)[O-])cc1Cl)c1ccccc1F`, the inhibition is 1%.

For the compound `CCN(CC)CCCN1C(=O)C(=O)/C(=C(/O)c2c(C)nc3ccccn23)C1c1ccc(C)o1` (configuration not stated), the inhibition was 1.3%.

For `Cc1c(C(=O)N2CCN(c3ccc(F)cc3)CC2)oc2c1C(=O)CCC2`, the inhibition is -1%.

As to `Cc1ccc(-c2cc(C(=O)NCc3cn(C)nc3C)c3cc(Br)ccc3n2)cc1`, the inhibition is 1.7%.

On to `CC(=O)Nc1ccc(CC#N)cc1`, for which the inhibition is 2.1%.

For `N#Cc1c(NC(=O)CCCN2C(=O)c3ccccc3C2=O)oc(-c2ccccc2)c1-c1ccccc1`, the inhibition is -0.2%.

For `COc1cccc(CNc2nc(NCc3cccs3)nc3ccsc23)c1`, the inhibition is 77.8% (active).

Turning to `COc1ccc(CC(=O)N[C@@H](CCSC)c2nc3ccccc3[nH]2)cc1`, the inhibition is -1.3%.

Regarding `COc1ccc(CCNC(=O)c2ccccc2-c2ccccc2C(=O)O)cc1OC`, the inhibition is -0.5%.

Turning to `Cc1cc(C)cc(OCC(=O)NCc2cc(C)nc3ccccc23)c1`, the inhibition was 4.6%.

For the compound `O=C(NNC1=C(C(=O)C(F)(F)F)CCC1)c1ccncc1`, the inhibition is 0.3%.

Take `CCOc1cc(-c2noc(CCCC(=O)NC3CCCCC3)n2)ccc1OC`: the inhibition was 0.3%.

For `O=C(CN1CCCCCC1)Nc1ccc(S(=O)(=O)N2CCCCC2)cc1`, the inhibition is 0.7%.

`Cc1ccc(OCCNC(=O)CNC(=O)c2ccc(C)c(C)c2)cc1`: the inhibition is -0.6%.

As for `Cc1ccc(C(=O)Nc2c(-c3ccccc3)[nH][nH]c2=O)cc1`, the inhibition is -0.8%.

Take `COc1cc2c(C(=O)N3CCN(C)CC3)c(CSc3ccccc3)n(C)c2cc1Br`: the inhibition is -3.4%.

In the case of `C=CC[n+]1c(-c2ccc(C)cc2)csc1NNC(=O)Nc1ccccc1`, the inhibition was 86.7% (active).

Regarding `Cc1ccc(C(=O)NCC(=O)NCc2cc(=O)n(C)c(=O)n2C)cc1`, the inhibition was -1.3%.

As to `CCCNC(=O)CN(Cc1ccccc1F)S(=O)(=O)c1ccc(C)cc1`, the inhibition was 1.8%.

Turning to `Cc1nn(-c2ccccc2)c2c1c(C)c(CCC(=O)NCC1CCCO1)c(=O)n2C` (configuration not stated), the inhibition is 1.8%.

With `COc1ccc(CC(=O)Nc2nc(-c3ccc(F)c(F)c3)cs2)cc1OC`, the inhibition was 108% (active).

In the case of `COC(=O)c1nc(NC(=O)c2ccc(F)cc2)n[nH]1`, the inhibition is 11.4%.

With `CC(C)c1ccc(NC(=O)NC2CCCCC2)cc1`, the inhibition was 0.2%.

For `CN(C)CCNC(=O)c1cccc(-c2cnc3c(NC=O)cc(-c4cccc(C(F)(F)F)c4)cn23)c1`, the inhibition is -2.1%.

As for `Cc1cc(OCCCC(=O)Nc2cc(S(=O)(=O)N3CCOCC3)ccc2N2CCOCC2)ccc1Cl`, the inhibition is 0.2%.

On to `O=C(c1ccc(F)cc1)c1c[nH]c(C(=O)NCc2cccnc2)c1`, for which the inhibition was 0.8%.

Turning to `Cc1ccc(-c2nc(-c3cccnc3)sc2CC(=O)Nc2ccc(C)c(Cl)c2)cc1`, the inhibition was 93.3% (active).

As to `CCOC(=O)N1CCN(C(=O)c2ccc3c(c2)N(Cc2ccc(C)cc2)CCS3)CC1`, the inhibition is 89% (active).

Turning to `O=c1c2cc(Br)ccc2nc(-c2cccc(Cl)c2)n1O`, the inhibition is 0.6%.

Regarding `O=C(c1cc(-c2cccc(O)c2)on1)N1CCc2ccccc2C1`, the inhibition is 59.3% (active).

As for `Cc1oc2c(F)c(F)c(F)c(F)c2c1S(=O)(=O)Nc1cccc(C(F)(F)F)c1`, the inhibition is 83.3% (active).

As to `O=C(Nc1cccc(Br)c1)C1CC(=O)N(C2CCCC2)C1` (configuration not stated), the inhibition is -0.1%.

For `Cc1ccc(C)c(NC(=S)NNC(=S)Nc2ccc(C(C)C)cc2)c1`, the inhibition is 93.7% (active).

In the case of `FC(F)(F)Oc1ccc(NC(=S)NCc2ccccc2)cc1`, the inhibition was 77.1% (active).

Take `O=C(Nc1nnc(COc2ccccc2)s1)Nc1ccccc1F`: the inhibition was 6.4%.

For the compound `O=C(Nc1ccccc1)c1ccc2nsnc2c1`, the inhibition is -1.8%.

As to `Cc1cc(F)ccc1NC(=S)NCCc1ccccc1`, the inhibition is 0%.

Consider `O=S(=O)([N-]c1nc2ccccc2nc1-[n+]1ccc(Cc2ccccc2)cc1)c1ccc(Br)s1`, for which the inhibition is 5%.

As for `COc1cc(OC)c(C(=O)NNC(=O)c2ccccc2-n2cccc2)cc1OC`, the inhibition was -0.2%.

As for `COc1ccc(C(O)c2nc(-c3ccc4c(c3)OCO4)cs2)cc1` (configuration not stated), the inhibition was 2.5%.

Turning to `O=C(CSc1nc2[nH]c(=O)[nH]c(=O)c2s1)Nc1cccc(F)c1`, the inhibition is -0.6%.

On to `O=C(CCCOc1ccccc1)Nc1cccc(C(=O)O)c1`, for which the inhibition is 0.4%.

Take `COc1ccc(CCNS(=O)(=O)c2cn(C)nc2C)cc1`: the inhibition was -0.3%.

Turning to `CCn1nnc(NC(=O)c2c(OC)cccc2OC)n1`, the inhibition is -1%.

Consider `Cc1ccc(NC(=O)CCNC(=O)c2ccc([N+](=O)[O-])cc2)cc1S(=O)(=O)N1CCOCC1`, for which the inhibition was -1.6%.

For `O=C(CSc1nc(C2CC2)nc2ccccc12)Nc1cccc(O)c1`, the inhibition was -0.4%.

Turning to `COCCNC(=O)CSc1nc2sccc2c(=O)n1-c1ccccc1`, the inhibition is 0%.

Take `CCN(CC)S(=O)(=O)c1ccc(N2CCCC2)c(NS(=O)(=O)c2cccs2)c1`: the inhibition is -2.4%.

On to `CC(C)=CC(=O)Nc1nnc(-c2ccc(F)cc2)s1`, for which the inhibition is -0.8%.

`COc1ccc(C)cc1-n1nnnc1SCC(=O)c1cc(C)n(Cc2ccco2)c1C`: the inhibition was -2.3%.

Turning to `CC(C)CNC(=S)Nc1ccc(F)cc1`, the inhibition was 2.1%.

Regarding `O=C(C1Cc2ccccc2CN1C(=O)c1ccco1)N1CCN(c2ccccc2)CC1` (configuration not stated), the inhibition was 0.7%.

For `c1ccc2c(c1)C(=NC1CCCCC1)NC2=NC1CCCCC1`, the inhibition is 67.5% (active).

Take `O=C(CSc1nc2ccc([N+](=O)[O-])cc2[nH]1)c1ccc(Cl)cc1`: the inhibition was 104% (active).

Turning to `CC(C)CCOc1ccc(C(=O)C[N+]2(C)CCOCC2)cc1`, the inhibition is -1.9%.

For `CCN(CC(=O)Nc1c(F)cccc1F)C(=O)c1cnc(C)cn1`, the inhibition is 1.7%.

Regarding `Cn1cnc(S(=O)(=O)N2C[C@@H](O)COC[C@@H]3O[C@H](CC(=O)NC4CCC4)CC[C@H]32)c1`, the inhibition was -0.5%.

For the compound `O=[N+]([O-])c1ccc(Sc2n[nH]c(-c3ccco3)n2)nc1`, the inhibition is -1.5%.

Turning to `N#CCCN(C(=S)Nc1ccc(Cl)c(Cl)c1)C1CCCCC1`, the inhibition was 64.3% (active).

Take `COc1ccc(CCOC(=O)CNC(=O)c2ccc(Cl)cc2Cl)cc1`: the inhibition was 1.4%.

As for `CCOC(=O)c1ccccc1NC(=O)CSc1nc2c(sc(=S)n2CC)c(=O)[nH]1`, the inhibition was 5.4%.

Consider `COc1cc(CCC(=O)Nc2ccncc2Cl)cc(OC)c1OC`, for which the inhibition is 0.5%.

As to `Cc1ccc(OS(=O)Nc2cccc3nccnc23)cc1` (configuration not stated), the inhibition is -0.1%.

Take `CCCCOC(=O)c1[nH]c(C)c(C(=O)OC)c1C`: the inhibition was 1.6%.

With `COc1ccc2c(c1)c(=Cc1ccc(N(C)C)cc1)c1cc(-c3ccccc3)[n+](C)n12`, the inhibition is 80.7% (active).

In the case of `O=C(Nc1nnc(C2COc3ccccc3O2)o1)c1ccc(F)cc1` (configuration not stated), the inhibition is -3%.

Consider `COc1cc(OC)cc(-c2c(-c3cccs3)c3cc(-c4ccc(OC)nc4)ccc3n2C)c1`, for which the inhibition is -0.4%.

For `CSCCC(NC(=O)c1ccc(=O)n(C)n1)c1nc2ccccc2[nH]1` (configuration not stated), the inhibition is -0.7%.

As for `CCOC(=O)C1=C(CC)Nc2ccccc2N=C1N`, the inhibition is 1.2%.

For `Cc1cccc(NC(=S)N(CCN(C)C)C(C)c2ccco2)c1` (configuration not stated), the inhibition is -2.1%.

For the compound `Cn1nc(C(F)(F)F)c(C(=O)Nc2cccc(C(F)(F)F)c2)c1SCc1ccc(Cl)cc1`, the inhibition is 71.2% (active).

As to `Fc1ccc(COc2cccc(-c3n[nH]c(=S)o3)c2)cc1`, the inhibition is 8.5%.

For `CCCN=C1NC(=O)C(CC(=O)NCCc2ccc(OC)c(OC)c2)S1` (configuration not stated), the inhibition was -0.3%.

As to `COc1ccccc1C(=O)NC(=S)Nc1ccc(N2CCOCC2)cc1`, the inhibition was -1.6%.

Consider `O=C(NC1C2CC3CC(C2)CC1C3)c1ccc(N2CCNCC2)c([N+](=O)[O-])c1` (configuration not stated), for which the inhibition was -2.4%.

Regarding `Cc1ccc(-n2ncc3c(Nc4cccc(C(=O)O)c4)ncnc32)cc1`, the inhibition was 3.4%.

As to `Brc1ccc(CSc2ccc(-c3ccco3)nn2)cc1`, the inhibition was 57.6% (active).

For the compound `CCOC(=O)C1CCCN(C(=O)c2cccc3ccccc23)CC1` (configuration not stated), the inhibition is 0%.

Regarding `Cc1cc(C)c(NC(=O)CS(=O)CC(=O)Nc2cccnc2)c(C)c1` (configuration not stated), the inhibition was -1.4%.

`CCc1c(C)sc(NC(=O)c2cccs2)c1C(N)=O`: the inhibition is -0.6%.

Turning to `CCN=c1sc(C(=O)Nc2ccccc2)c(C)n1CC`, the inhibition is 4.6%.

For `COC(=O)[C@]1(S(=O)(=O)c2ccccc2)C[C@@H]2ON=C(c3ccc(OC)cc3)[C@@H]2C1`, the inhibition was 1%.

`O=C(O)CCCC(=O)Nc1ccc(Oc2cccc(C(F)(F)F)c2)nc1`: the inhibition was 0.9%.

As for `Cc1nc2c(OCc3cccc(Cl)c3)cccn2c1N(C)CC1CC1`, the inhibition was 88.2% (active).

`C[C@H](NC(=O)NCCc1ccccc1)C(=O)O`: the inhibition was -2.9%.

With `N#Cc1ccc(C(=O)Nc2nc(-c3cccs3)c(C(=O)C(F)(F)F)s2)cc1`, the inhibition is 87.5% (active).

Take `CCC1C=C(c2ccccc2)C=CN=C1N(CC)CC` (configuration not stated): the inhibition is -0.1%.

As to `O=C(Nc1nsc(-c2ccccc2)n1)c1ccncc1`, the inhibition is 0.9%.

As to `Cc1ccc(NS(=O)(=O)c2ccc(F)cc2)nc1`, the inhibition was -0.6%.
